The values that follow come from PubChem BioAssay (Tox21).

Inconclusive results are not listed. Where a call stands in place of a potency, no number is given. The source made the active and inactive calls. Calls come from the whole dose curve; as a rule, active = well fitted inhibition curve with a large enough effect in the repeat runs; inconclusive = weak or mixed curves; inactive = flat fitted curve, though single readings scatter.

This experiment in a line: qHTS assay to identify small molecule HDAC inhibitors (AID 1259364). Note: top concentration of the series differs between compounds; nearly all actives have a fitted effect of over 45% in size. The conditions noted are these: HCT-116 HDAC-Glo I/II luminescence, 2 h; series mostly up to 92.4 µM. The source says: U.S. Tox21 Program National Center for Advancing Translational Sciences [NCATS] NIH Chemical Genomics Center [NCGC] U.S. Environmental Protection Agency [EPA] National Institutes of Environmental Health Sciences [NIEHS] National Toxicology Program [NTP] U.S. Food and Drug Administration [FDA] Tox21 Assay Overview: Histone deacetylases (HDACs) are a group of epigenetic enzymes that regulate gene expression by histone deacetylation. HDACs are capable of introducing epigenetic modifications and such aberrations contribute to the onset and progression of several human diseases, thus making HDACs a popular therapeutic target. For identifying endogenous class I/II HDAC inhibitors a homogenous, luminogenic HDAC I/II cell based assay was used to measure the relative activity of class I and II HDACs from cells. Wild type HCT-116 cells were used to screen Tox21 libraries for identifying class I/II HDAC inhibitors.
Tox21 Assay Protocol Summary: HCT-116 cells were dispensed at 1,500 per well in 5uL of culture medium into white solid bottom 1536-well plates (Greiner Bio-One, Monroe, NC) using a Multidrop Combi (Thermo Scientific, Waltham, MA) dispenser. The assay plates were incubated at 37 C and 5% CO2 for an overnight, and then 23nL of compounds dissolved in DMSO and positive control were transferred using a Pintool station (Wako, San Diego, CA). The assay plates were incubated at 37C and 5% CO2 for 2hr. After compound treatment, 4uL of HDAC-Glo reagent (Promega Corporation, Madison, WI) was added to each well of the assay plates using Flying Reagent Dispenser (FRD, Aurora Discovery, San Diego, CA) and incubated the assay plates at room temperature for 30min. The luminescence signal was quantified using a ViewLux plate reader (Perkin Elmer, Shelton, CT).
In general terms: qHTS replaces the single test concentration by a dilution series.
On to `O=C1OC(CCN2CCCCC2)OC1(c1ccccc1)c1ccccc1` (stereo not given), for which the Potency entry was “inactive”. For `C[C@@H]1CN(C2CCC(C#N)(c3ccc(F)cc3)CC2)CC[C@]1(C(=O)O)c1ccccc1` (stereo not given in full) the value was “inactive”. For `BrCCCCCCBr` the value was “inactive”.

For the compound `Clc1ccccc1N1CCNCC1`, the Potency entry is “inactive”. For `CC(C)(C)NCC(O)c1cc(Cl)c(N)c(Cl)c1` (stereo not given) the value was “inactive”; for `CCCCN(CCCCO)N=O`, “inactive”; for `CC(=O)CC(c1ccc(Cl)cc1)c1c(O)c2ccccc2oc1=O` (stereo not given), “inactive”. Turning to `CC(C)(C)C(=O)C(Oc1ccc(Cl)cc1)n1cncn1` (stereo not given), the Potency result was “inactive”. Consider `C#CCN1C(=O)COc2cc(F)c(N3C(=O)C4=C(CCCC4)C3=O)cc21`, for which the Potency entry was “inactive”. As to `C[N+](=O)[O-]`, the Potency entry is “inactive”. For `CN1CCN(C(=O)O[C@H]2c3nccnc3C(=O)N2c2ccc(Cl)cn2)CC1`, the Potency entry is “inactive”. For the compound `O=C(CCN1CC1)OCC(CO)(COC(=O)CCN1CC1)COC(=O)CCN1CC1`, the Potency result is “inactive”.

For the compound `Fc1cc(Br)ccc1CBr`, the Potency result is “inactive”. For `OCCSCSCCO` the value was “inactive”; for `CCOC(=O)/C=C(C)/C=C/C[C@@H](C)CCCC(C)C`, “inactive”; for `ClC(Cl)C(Cl)Cl`, “inactive”. Then `CCc1cc2c(s1)-n1c(C)nnc1CN=C2c1ccccc1Cl`, with “inactive”. Then `CCC(Cl)[N+](=O)[O-]` (stereo not given), with “inactive”; and `OC(Cn1cncn1)(c1ccc(F)cc1)c1ccccc1F` (stereo not given), with “inactive”. `CCN(CC)CCOC(=O)C(C)(c1ccccc1)c1ccccc1`: the Potency entry was “inactive”. For `CNCC(=O)c1ccc(O)c(O)c1` the value was “inactive”; for `CC(C)NCC(O)c1ccc(N)c(C#N)c1` (stereo not given), “inactive”; for `CS(=O)(=O)c1cc(C(F)(F)F)ccc1C(=O)c1cnoc1C1CC1`, “inactive”. Then `O=[N+]([O-])c1cccc(O)c1`, with “inactive”. For `OC(c1ccccc1)(c1ccccc1)C1CCNCC1` the value was “inactive”. Regarding `CCSC(=O)N(CC)C1CCCCC1`, the Potency result was “inactive”. Turning to `CCC(=O)C(CCN(C)C)(c1ccccc1)c1ccccc1`, the Potency entry is “inactive”. Then `O=[N+]([O-])c1ccc(CBr)cc1`, with “inactive”; and `CC(=O)[C@H]1CC[C@H]2[C@@H]3CC[C@H]4C[C@H](O)CC[C@]4(C)[C@H]3C(=O)C[C@]12C`, with “inactive”. Consider `O=C(N[C@H]1CN2CCC1CC2)c1cc2ccoc2cn1`, for which the Potency entry is “inactive”. Then `Cc1ccccc1CO[C@@H]1C[C@@]2(C(C)C)CC[C@]1(C)O2`, with “inactive”.

`COC(=O)c1c(C(F)F)nc(C(F)(F)F)c(C2=NCCS2)c1CC(C)C`: the Potency entry is “inactive”. For `O=[N+]([O-])c1cc(Cl)c(Cl)c(Cl)c1` the value was “inactive”; for `N#Cc1ccncc1`, “inactive”; for `CC(C(O)c1ccccc1)N(C)C/C=C/c1ccccc1` (stereo not given), “inactive”. In the case of `CSc1ccc(C(=O)C(C)(C)N2CCOCC2)cc1`, the Potency result is “inactive”. Then `C=CC1CC=CCC1` (stereo not given), with “inactive”; and `Oc1c(Cl)cccc1Cl`, with “inactive”. Turning to `N#CC(O)c1ccccc1` (stereo not given), the Potency result is “inactive”. For `CCCCCCBr` the value was “inactive”.
